From PubChem BioAssay (NCI) come the findings set out here.

This is part of a sample that, as a whole, favours compounds with a hit. Of some 83,000 tested, about 20% had one in any assay.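 In brief: 96-well plates, 48 h treatment, single concentration, percent growth endpoint.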 Active and inactive are the calls of the source. Rule for the calls: active = growth percent below 10; inactive = the rest.

The experiment has as its system KM12 colon. The experiment is described as follows: NCI-60 one-dose screen, 48 h (100 = growth as untreated, 0 = no growth, -100 = all killed). The settings on record: 10 µM unless noted.
As to `COc1ccc(C(=O)c2nc3ccccc3n2CC(=O)c2ccc(F)cc2)cc1`, the growth is 56.2% (inactive).

As for `CN1CCN(c2ccc(NC3=C(Cl)C(=O)c4ncccc4C3=O)cc2C(F)(F)F)CC1`, the growth was 105% (inactive).

For `COc1ccccc1NS(=O)(=O)c1cccc(C(=O)Nc2ccc(Br)cc2)c1`, the growth was 34.6% (inactive).

`CCNC(=O)Oc1ccc(/C(=C(\C)c2ccccc2)c2ccc(OCCN(CC)CC)cc2)cc1`: the growth is 72.1% (inactive).

For `COc1ccc2c(c1)oc1c(C)c3c(c(C)c12)C(=O)N(N)C3=O`, the growth is 22% (inactive).

Consider `C[C@H]1[C@H]2[C@H]3CC[C@@H]4[C@@]5(C)CC[C@H](O)C(C)(C)[C@@H]5CC[C@@]4(C)[C@]3(C)CC[C@]23CO[C@]1(C)[C@@H](C(=O)/C=C\c1ccco1)C3`, for which the growth was 100% (inactive).

Regarding `COc1ccc(C/C(C)=C(/c2ccc(OCCCN(C)C)cc2)c2ccc(OC(C)=O)cc2)cc1`, the growth was 80.7% (inactive).

As to `CC1(C)CC[C@]23CC[C@]4(C)[C@H](CC[C@@H]5[C@@]6(C)CCCNC(C)(C)[C@@H]6CC[C@]54C)[C@H]2[C@H]1OC3`, the growth was -69% (active).
